# Experimental data from PubChem BioAssay (EPA / NIEHS).
# Records with an inconclusive call do not appear. The source made the active and inactive calls. Rule for the calls, unless noted: active = hit-call score of the fitted dose curve at least 0.9, where 1 is the maximum; inactive = score below 0.9.
# Tests used:
# [1] = target: Paired box protein Pax-6 (Homo sapiens) (UniProt P26367); experiment: ATG_Pax6_CIS: Attagene CIS-FACTORIAL HepG2 Assay for human Paired Box 6 (PAX6) (AID 2282956); conditions: HepG2 CIS-FACTORIAL PAX6 reporter transcription, RNA readout; actives raise or lower the signal
# Paired box protein Pax-6 (Homo sapiens), sequence (P26367 whole entry, looked up): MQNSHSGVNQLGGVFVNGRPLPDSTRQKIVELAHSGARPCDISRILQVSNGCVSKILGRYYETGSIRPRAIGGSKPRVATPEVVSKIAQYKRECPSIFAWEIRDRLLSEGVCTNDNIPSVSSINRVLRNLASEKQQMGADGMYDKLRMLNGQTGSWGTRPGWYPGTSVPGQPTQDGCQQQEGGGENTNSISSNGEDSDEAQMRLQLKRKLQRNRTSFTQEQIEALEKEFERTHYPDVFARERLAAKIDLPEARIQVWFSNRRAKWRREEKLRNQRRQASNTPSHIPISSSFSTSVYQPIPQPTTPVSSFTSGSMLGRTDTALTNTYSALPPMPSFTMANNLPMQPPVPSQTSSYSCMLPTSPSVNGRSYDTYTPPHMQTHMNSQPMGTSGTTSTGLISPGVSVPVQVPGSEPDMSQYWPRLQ
# Outline: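 After twenty-four hours of chemical exposure, transfected HepG2 cells are harvested for RNA. Cis-promoter reporter transcripts are amplified, fluorescently labelled and sized by capillary electrophoresis, with gain and loss of signal scored against DMSO.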
# [2] = ATG_PXRE_CIS: Attagene CIS-FACTORIAL HepG2 Assay for human Pregnane X Receptor Element (PXRE) (AID 2282957); conditions: HepG2 Attagene CIS-FACTORIAL PXRE reporter, mRNA; actives raise or lower the signal
# Outline: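 Multiplexed cis-reporter assay in transiently transfected human HepG2 cells; 24 h chemical exposure. Reporter transcripts quantified by RT-PCR with fluorescent labeling and capillary electrophoresis.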
# [3] = ATG_PPRE_CIS: Attagene CIS-FACTORIAL HepG2 Assay for human Peroxisome Proliferator-activated Response Element (PPRE) (AID 2282958); conditions: HepG2 PPRE cis-element reporter, Attagene transcription factor profiling; actives raise or lower the signal
# Outline: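 Transcript-level reporter induction in transfected HepG2 cells after 24 h chemical exposure, quantified by fluorescence from RT-PCR products separated by capillary electrophoresis.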
# [4] = target: Transcription factor Sp1 (Homo sapiens) (UniProt P08047); experiment: ATG_Sp1_CIS: Attagene CIS-FACTORIAL HepG2 Assay for human Specificity Protein 1 (Sp1) (AID 2282961); conditions: HepG2 Sp1 cis-reporter transcription, actives raise or lower the signal
# Transcription factor Sp1 (Homo sapiens), sequence (P08047 whole entry, looked up): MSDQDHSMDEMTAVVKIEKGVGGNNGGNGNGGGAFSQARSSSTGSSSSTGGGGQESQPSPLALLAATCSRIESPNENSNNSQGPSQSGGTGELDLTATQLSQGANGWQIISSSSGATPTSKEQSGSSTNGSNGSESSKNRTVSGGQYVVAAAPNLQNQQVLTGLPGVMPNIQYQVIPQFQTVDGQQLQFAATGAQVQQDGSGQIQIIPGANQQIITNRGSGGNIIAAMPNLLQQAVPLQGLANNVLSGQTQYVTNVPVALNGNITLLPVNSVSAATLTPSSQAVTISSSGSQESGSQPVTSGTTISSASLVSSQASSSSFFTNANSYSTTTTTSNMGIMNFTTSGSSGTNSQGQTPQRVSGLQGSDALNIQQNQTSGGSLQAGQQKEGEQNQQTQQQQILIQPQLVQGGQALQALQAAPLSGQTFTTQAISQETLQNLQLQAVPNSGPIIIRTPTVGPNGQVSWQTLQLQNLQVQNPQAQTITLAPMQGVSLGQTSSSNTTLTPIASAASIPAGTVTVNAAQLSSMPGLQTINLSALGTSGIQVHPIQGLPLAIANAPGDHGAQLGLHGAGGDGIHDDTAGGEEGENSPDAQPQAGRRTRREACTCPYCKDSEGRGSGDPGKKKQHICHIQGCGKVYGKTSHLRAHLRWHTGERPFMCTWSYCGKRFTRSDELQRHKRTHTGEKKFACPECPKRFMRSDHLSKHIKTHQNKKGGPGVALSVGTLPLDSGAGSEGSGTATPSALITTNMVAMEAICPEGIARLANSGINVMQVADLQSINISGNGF
# Outline: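 Measures mRNA induction of an Sp1-linked reporter in HepG2 cells 24 h post-dosing. Multiplexed reporters read by RT-PCR and capillary electrophoresis; DMSO serves as negative control and baseline.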
# [5] = ATG_SREBP_CIS: Attagene CIS-FACTORIAL HepG2 Assay for human Sterol Regulatory Element Binding (SREBP) (AID 2282962); conditions: HepG2 Attagene cis-factorial SREBP reporter, mRNA; actives raise or lower the signal
# Outline: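 Twenty-four hours after chemical dosing of transfected HepG2 cultures, reporter RNA was converted to cDNA, amplified, end-labelled with 6-FAM and resolved by capillary electrophoresis. Responses were fitted relative to DMSO.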
# [6] = target: Signal transducer and activator of transcription 3 (Homo sapiens) (UniProt P40763); experiment: ATG_STAT3_CIS: Attagene CIS-FACTORIAL HepG2 Assay for human Signal Transducer and Activator of Transcription 3 (STAT3) (AID 2282963); conditions: HepG2, Attagene cis-factorial STAT3 reporter transcription; actives raise or lower the signal
# Signal transducer and activator of transcription 3 (Homo sapiens), sequence (P40763 whole entry, looked up): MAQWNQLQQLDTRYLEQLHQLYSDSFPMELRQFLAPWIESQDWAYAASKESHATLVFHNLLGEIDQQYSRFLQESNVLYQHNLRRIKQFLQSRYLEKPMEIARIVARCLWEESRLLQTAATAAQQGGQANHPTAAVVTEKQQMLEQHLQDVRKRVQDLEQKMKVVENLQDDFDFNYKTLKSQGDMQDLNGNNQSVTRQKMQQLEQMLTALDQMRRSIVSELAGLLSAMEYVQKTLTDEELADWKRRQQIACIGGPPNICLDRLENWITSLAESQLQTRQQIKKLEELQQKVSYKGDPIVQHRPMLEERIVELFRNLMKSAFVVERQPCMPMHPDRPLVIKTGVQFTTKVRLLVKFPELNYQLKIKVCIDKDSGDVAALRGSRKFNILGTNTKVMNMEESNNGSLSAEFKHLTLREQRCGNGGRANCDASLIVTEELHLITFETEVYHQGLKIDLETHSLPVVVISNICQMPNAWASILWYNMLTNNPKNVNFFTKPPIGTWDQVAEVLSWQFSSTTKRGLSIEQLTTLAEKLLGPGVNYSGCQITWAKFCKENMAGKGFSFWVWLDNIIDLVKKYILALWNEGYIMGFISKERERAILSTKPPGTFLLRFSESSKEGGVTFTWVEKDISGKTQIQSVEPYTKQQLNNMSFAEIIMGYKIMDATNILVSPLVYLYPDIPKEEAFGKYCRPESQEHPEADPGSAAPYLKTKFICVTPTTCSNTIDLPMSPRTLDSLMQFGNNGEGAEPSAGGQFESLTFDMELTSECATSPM
# Outline: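 After a 24 h compound incubation, total RNA from MRTU-transfected HepG2 cells was converted to cDNA and reporter sequences PCR-amplified, labelled and profiled by capillary electrophoresis. Gain and loss of signal were referenced to DMSO.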
# [7] = ATG_TA_CIS: Attagene CIS-FACTORIAL HepG2 Assay for human TA Basal Promoter (AID 2282964); conditions: HepG2 Attagene CIS-factorial TA basal promoter reporter; actives raise or lower the signal
# Outline: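 HepG2 cells transiently transfected with multiple reporter units under cis promoter elements, reporting endogenous transcription factor activity; this endpoint tracks the TA basal promoter as background control. Reporter mRNA after 24 h dosing measured by RT-PCR/capillary electrophoresis; bidirectional fits versus DMSO.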
# [8] = ATG_TCF_b_cat_CIS: Attagene CIS-FACTORIAL HepG2 Assay for human T-Cell-Factor with beta-catenin (TCF/b-cat) (AID 2282965); conditions: HepG2 TCF/beta-catenin cis-reporter transcription, actives raise or lower the signal
# Outline: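 Endogenous transcription factor activity is captured through cis-promoter reporter constructs transiently introduced into human HepG2 liver cells. Induced reporter mRNA is measured after 24 h and fitted bidirectionally relative to DMSO.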
# [9] = ATG_TAL_CIS: Attagene CIS-FACTORIAL HepG2 Assay for human TAL Basal Promoter (AID 2282966); conditions: HepG2 Attagene cis-factorial TAL promoter reporter; actives raise or lower the signal;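 note: background control endpoint measuring basal TAL promoter reporter mRNA not a specific factor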
# Outline: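 Steps: transfect HepG2 with multiple reporter transcription units; dose 24 h; isolate RNA, reverse-transcribe, PCR-amplify, label with 6-FAM, digest with HpaI; resolve by capillary electrophoresis. Bidirectional fitting against DMSO baseline.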
# [10] = ATG_TGFb_CIS: Attagene CIS-FACTORIAL HepG2 Assay for human Transforming Growth Factor (TGF) (AID 2282967); conditions: HepG2 Attagene CIS TGFb reporter, mRNA transcription; actives raise or lower the signal
# Outline: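 HepG2 cells transiently transfected with cis-promoter-driven multiple reporter units measure endogenous TF activity; reporter mRNA quantified at 24 h by RT-PCR, FAM labeling, HpaI digestion and capillary electrophoresis. Bidirectional fit vs DMSO.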
# [11] = target: X-box-binding protein 1 (Homo sapiens) (UniProt P17861); experiment: ATG_Xbp1_CIS: Attagene CIS-FACTORIAL HepG2 Assay for human X-box Binding Protein 1 (XBP1) (AID 2282972); conditions: HepG2 XBP1 cis-element reporter, Attagene multiplex; actives raise or lower the signal
# X-box-binding protein 1 (Homo sapiens), sequence (P17861 whole entry, looked up): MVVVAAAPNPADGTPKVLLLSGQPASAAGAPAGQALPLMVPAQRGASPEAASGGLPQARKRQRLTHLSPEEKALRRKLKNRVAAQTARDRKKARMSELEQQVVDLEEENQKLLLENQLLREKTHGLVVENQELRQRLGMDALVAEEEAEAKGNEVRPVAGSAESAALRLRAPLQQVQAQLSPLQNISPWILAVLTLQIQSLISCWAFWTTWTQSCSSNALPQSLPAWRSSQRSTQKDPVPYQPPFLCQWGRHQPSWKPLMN
# Outline: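 After a 24-hour chemical exposure of HepG2 cells carrying cis-regulated reporters, reporter mRNA levels are assessed. Quantification uses RT-PCR, 6-FAM labelling and capillary electrophoresis. Gain- or loss-of-signal is fitted against DMSO.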
# [12] = target: Estrogen-related receptor gamma (Homo sapiens) (UniProt P62508); experiment: ATG_ERRg_TRANS: Attagene TRANS-FACTORIAL HepG2 Assay for human Estrogen-Related Receptor gamma (ERRg) (AID 2282977; active = hit-call score of the fitted dose curve at least 0.9, where 1 is the maximum;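 note: hits increase reporter signal over DMSO so potencies reflect activators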); conditions: HepG2 Attagene TRANS reporter, ERRg transactivation
# Estrogen-related receptor gamma (Homo sapiens), sequence (P62508 whole entry, looked up, the tested form may be a part): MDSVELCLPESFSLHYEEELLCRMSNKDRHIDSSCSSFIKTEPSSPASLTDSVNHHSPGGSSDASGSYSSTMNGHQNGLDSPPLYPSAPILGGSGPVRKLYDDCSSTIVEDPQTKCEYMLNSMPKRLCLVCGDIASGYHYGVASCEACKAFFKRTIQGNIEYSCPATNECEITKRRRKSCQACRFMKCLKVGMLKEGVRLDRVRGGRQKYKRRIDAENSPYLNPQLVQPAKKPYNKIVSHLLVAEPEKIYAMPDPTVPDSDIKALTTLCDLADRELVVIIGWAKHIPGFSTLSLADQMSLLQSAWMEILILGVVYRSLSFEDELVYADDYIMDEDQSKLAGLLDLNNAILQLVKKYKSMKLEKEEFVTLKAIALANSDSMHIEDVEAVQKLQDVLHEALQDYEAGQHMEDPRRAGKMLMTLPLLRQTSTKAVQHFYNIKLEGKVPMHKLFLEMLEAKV
# Outline: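 Transient HepG2 transfectants, 24 h compound exposure, GAL4-UAS reporter mRNA by RT-PCR/6-FAM labelling/capillary electrophoresis; positive direction vs DMSO.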
# [13] = ATG_Sox_CIS: Attagene CIS-FACTORIAL HepG2 Assay for human SRY-box transcription factor (SOX) (AID 2282960); conditions: HepG2 Attagene cis-factorial SOX reporter, mRNA; actives raise or lower the signal
# Outline: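 Cells were transfected with reporter constructs under cis-regulatory promoters, then exposed to chemicals for 24 h. Reporter transcripts were quantified by fluorescence after RT-PCR and capillary electrophoresis; activity was fitted in both directions against DMSO.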
# [14] = ATG_VDRE_CIS: Attagene CIS-FACTORIAL HepG2 Assay for human Vitamin D Receptor Element (VDRE) (AID 2282968); conditions: HepG2 VDRE cis-reporter transcription, actives raise or lower the signal
# Outline: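 In transiently transfected HepG2 liver cells, gain or loss of reporter mRNA after 24 h exposure is scored relative to DMSO, using fluorescence detection by capillary electrophoresis of RT-PCR products.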
# [15] = ATG_M_19_TRANS: Attagene TRANS-FACTORIAL HepG2 Assay for M19 Transcription Factor (Internal Marker) (AID 2282974; active = hit-call score of the fitted dose curve at least 0.9, where 1 is the maximum); conditions: HepG2 Attagene TRANS-FACTORIAL M19 internal marker reporter
# Outline: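 After transfection of HepG2 with GAL4-UAS-driven reporter constructs, cells are dosed for 24 h. Total RNA is reverse-transcribed, reporter sequences PCR-amplified and labelled, then HpaI-digested and sized by capillary electrophoresis.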
# [16] = target: Estrogen receptor (Homo sapiens) (UniProt P03372); experiment: ATG_ERa_TRANS: Attagene TRANS-FACTORIAL HepG2 Assay for human Estrogen Receptor alpha (ERa) (AID 2282970; active = hit-call score of the fitted dose curve at least 0.9, where 1 is the maximum); conditions: HepG2 Attagene TRANS ERa GAL4 reporter, mRNA
# Estrogen receptor (Homo sapiens), sequence (P03372 whole entry, looked up, the tested form may be a part): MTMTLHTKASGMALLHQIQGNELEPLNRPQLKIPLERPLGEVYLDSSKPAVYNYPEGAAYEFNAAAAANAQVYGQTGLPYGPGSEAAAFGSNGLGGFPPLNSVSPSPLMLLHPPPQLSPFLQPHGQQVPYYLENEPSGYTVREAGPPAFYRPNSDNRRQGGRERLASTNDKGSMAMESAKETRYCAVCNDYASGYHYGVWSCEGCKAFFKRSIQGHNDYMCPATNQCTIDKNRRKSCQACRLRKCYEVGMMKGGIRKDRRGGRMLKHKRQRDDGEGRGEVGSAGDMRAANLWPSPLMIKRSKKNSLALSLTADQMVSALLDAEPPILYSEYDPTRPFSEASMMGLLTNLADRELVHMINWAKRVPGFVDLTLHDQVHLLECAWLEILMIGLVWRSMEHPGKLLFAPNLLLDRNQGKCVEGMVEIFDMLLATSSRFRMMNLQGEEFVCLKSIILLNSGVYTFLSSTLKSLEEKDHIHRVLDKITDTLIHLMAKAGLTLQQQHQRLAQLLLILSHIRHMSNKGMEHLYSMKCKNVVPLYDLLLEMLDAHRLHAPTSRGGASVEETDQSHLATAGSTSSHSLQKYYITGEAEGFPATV
# Outline: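 Multiplexed cell-based reporter format in HepG2: chimeric ERa-Gal4 protein drives GAL4-UAS reporter transcription. Fluorescent reporter mRNA quantified by capillary electrophoresis 24 hours after dosing; endpoint fitted as signal gain against DMSO.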
# [17] = target: Steroid hormone receptor ERR1 (Homo sapiens) (UniProt P11474); experiment: ATG_ERRa_TRANS: Attagene TRANS-FACTORIAL HepG2 Assay for human Estrogen-Related Receptor alpha (ERRa) (AID 2282971; active = hit-call score of the fitted dose curve at least 0.9, where 1 is the maximum); conditions: HepG2 Attagene TRANS reporter, ERRa transactivation
# Steroid hormone receptor ERR1 (Homo sapiens), sequence (P11474 whole entry, looked up, the tested form may be a part): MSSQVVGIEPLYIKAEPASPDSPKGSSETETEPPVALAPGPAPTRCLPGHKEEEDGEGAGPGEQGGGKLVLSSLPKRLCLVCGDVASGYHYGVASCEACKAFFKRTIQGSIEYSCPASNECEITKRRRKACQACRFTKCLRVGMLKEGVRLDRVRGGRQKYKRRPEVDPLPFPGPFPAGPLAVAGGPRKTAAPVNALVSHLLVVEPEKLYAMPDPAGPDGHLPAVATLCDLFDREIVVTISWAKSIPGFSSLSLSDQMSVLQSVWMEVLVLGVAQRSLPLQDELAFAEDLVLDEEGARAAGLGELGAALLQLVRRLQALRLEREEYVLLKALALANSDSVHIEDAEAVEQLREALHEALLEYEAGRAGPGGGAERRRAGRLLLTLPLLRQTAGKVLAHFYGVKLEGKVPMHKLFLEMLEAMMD
# Outline: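 Signal gain relative to DMSO for an ERRa-Gal4 chimeric receptor, read as reporter mRNA by RT-PCR/capillary electrophoresis. Human HepG2 liver cells, transient multiplex reporter transfection, 24 h chemical exposure.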
# [18] = ATG_RORE_CIS: Attagene CIS-FACTORIAL HepG2 Assay for human RAR-related Orphan Receptor Element (RORE) (AID 2282959); conditions: HepG2 Attagene cis-factorial RORE reporter, mRNA; actives raise or lower the signal
# Outline: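 Multiplexed reporter assay measuring mRNA induction from a cis promoter element in transiently transfected HepG2 cells after 24 h treatment. Detection via RT-PCR and capillary electrophoresis fluorescence; DMSO serves as baseline.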
# [19] = target: Nuclear receptor subfamily 1 group I member 3 (Homo sapiens) (UniProt Q14994); experiment: ATG_CAR_TRANS: Attagene TRANS-FACTORIAL HepG2 Assay for human Constitutive Androstane Receptor (CAR) (AID 2282969; active = hit-call score of the fitted dose curve at least 0.9, where 1 is the maximum;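 note: activators raise reporter mRNA above DMSO so AC50 marks induction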); conditions: HepG2 Attagene TRANS-FACTORIAL CAR reporter
# Nuclear receptor subfamily 1 group I member 3 (Homo sapiens), sequence (Q14994 whole entry, looked up, the tested form may be a part): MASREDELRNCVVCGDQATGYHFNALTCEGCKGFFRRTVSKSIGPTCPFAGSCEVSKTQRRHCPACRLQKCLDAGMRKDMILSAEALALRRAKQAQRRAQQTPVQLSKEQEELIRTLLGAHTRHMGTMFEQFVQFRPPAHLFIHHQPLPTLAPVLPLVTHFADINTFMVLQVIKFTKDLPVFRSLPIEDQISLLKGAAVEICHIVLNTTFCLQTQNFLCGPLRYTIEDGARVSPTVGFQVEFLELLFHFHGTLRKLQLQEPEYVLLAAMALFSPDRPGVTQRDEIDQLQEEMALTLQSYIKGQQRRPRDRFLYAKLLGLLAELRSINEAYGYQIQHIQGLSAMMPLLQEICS
# Outline: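 Readout is reporter mRNA induction, quantified by fluorescent primer extension and capillary electrophoresis after RT-PCR. Cells were HepG2 transiently carrying chimeric NR-Gal4 constructs with GAL4-UAS reporters, treated for 24 h; activity scored upward from DMSO.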
structure (smiles),measurement,setting,value
Nc1ccc(Cl)cc1Cl,outcome,[1],inactive
same,outcome,[2],inactive
same,outcome,[3],inactive
same,outcome,[4],inactive
same,outcome,[5],inactive
same,outcome,[6],inactive
same,outcome,[7],inactive
same,outcome,[8],inactive
same,outcome,[9],inactive
same,outcome,[10],inactive
same,outcome,[11],inactive
same,outcome,[12],inactive
NC(=O)NNC(N)=O,outcome,[1],inactive
same,outcome,[2],inactive
same,outcome,[3],inactive
same,outcome,[13],inactive
same,outcome,[4],inactive
same,outcome,[5],inactive
same,outcome,[8],inactive
same,outcome,[9],inactive
same,outcome,[10],inactive
same,outcome,[14],inactive
same,outcome,[11],inactive
same,outcome,[15],inactive
same,outcome,[12],inactive
COC(=O)c1ccc2cc(C(=O)OC)ccc2c1,outcome,[1],inactive
same,outcome,[2],inactive
same,outcome,[3],inactive
same,outcome,[13],inactive
same,outcome,[4],inactive
same,outcome,[5],inactive
same,outcome,[6],inactive
same,outcome,[7],inactive
same,outcome,[8],inactive
same,outcome,[9],inactive
same,outcome,[10],inactive
same,outcome,[16],inactive
same,outcome,[17],inactive
same,outcome,[11],inactive
same,outcome,[12],inactive
CC1(C)O[C@@H]2C[C@H]3[C@@H]4C[C@H](F)C5=CC(=O)C=C[C@]5(C)[C@@]4(F)[C@@H](O)C[C@]3(C)[C@]2(C(=O)CO)O1,outcome,[1],inactive
same,AC50,[2],6.12 µM (active)
same,outcome,[3],inactive
same,outcome,[13],inactive
same,outcome,[4],inactive
same,outcome,[5],inactive
same,outcome,[6],inactive
same,outcome,[7],inactive
same,outcome,[8],inactive
same,outcome,[9],inactive
same,outcome,[10],inactive
same,outcome,[14],inactive
same,AC50,[16],9.67 µM (active)
same,outcome,[11],inactive
Cc1cccc(OCCOc2cccc(C)c2)c1,outcome,[1],inactive
same,outcome,[2],inactive
same,outcome,[3],inactive
same,outcome,[18],inactive
same,outcome,[4],inactive
same,outcome,[5],inactive
same,outcome,[6],inactive
same,outcome,[7],inactive
same,outcome,[8],inactive
same,outcome,[9],inactive
same,outcome,[10],inactive
same,outcome,[19],inactive
same,outcome,[16],inactive
same,outcome,[17],inactive
same,outcome,[11],inactive
same,outcome,[15],inactive
Cc1ccc(C(C)(C)C)cc1,outcome,[1],inactive
same,outcome,[2],inactive
same,outcome,[3],inactive
same,outcome,[18],inactive
same,outcome,[4],inactive
same,outcome,[5],inactive
same,outcome,[6],inactive
same,outcome,[8],inactive
same,outcome,[9],inactive
same,outcome,[10],inactive
same,outcome,[14],inactive
same,outcome,[19],inactive
same,outcome,[11],inactive
same,outcome,[15],inactive
COc1ccc(NC(C)=O)cc1N,outcome,[1],inactive
same,outcome,[2],inactive
same,outcome,[3],inactive
same,outcome,[13],inactive
same,outcome,[4],inactive
same,outcome,[5],inactive
same,outcome,[6],inactive
same,outcome,[7],inactive
same,outcome,[8],inactive
same,outcome,[9],inactive
same,outcome,[10],inactive
same,outcome,[11],inactive
CCN(CCC#N)c1ccc(N=Nc2c(Cl)cc([N+](=O)[O-])cc2Cl)cc1,outcome,[1],inactive
same,AC50,[2],1.67 µM (active)
same,outcome,[3],inactive
same,outcome,[13],inactive
same,outcome,[4],inactive
same,outcome,[5],inactive
same,outcome,[7],inactive
same,outcome,[8],inactive
same,outcome,[9],inactive
same,outcome,[10],inactive
same,AC50,[16],4.92 µM (active)
same,outcome,[11],inactive
same,outcome,[12],inactive
COc1ccc(-c2coc3cc(O)ccc3c2=O)cc1,outcome,[1],inactive
same,AC50,[2],11.3 µM (active)
same,outcome,[3],inactive
same,outcome,[13],inactive
same,outcome,[4],inactive
same,outcome,[5],inactive
same,outcome,[7],inactive
same,outcome,[9],inactive
same,outcome,[10],inactive
same,outcome,[14],inactive
same,AC50,[16],1.21 µM (active)
same,outcome,[11],inactive
